Drawing on PubChem BioAssay (NCATS), this text covers Potency and activation for 40 compounds.

The structures appear in SMILES notation. Inconclusive results are not listed. Where a call stands in place of a potency, no number is given. Active and inactive are the calls of the source. The call rests on the fitted dose curve; in most records, active means well fitted activation curve with a large enough effect; inconclusive means small, poorly fitted or top-dose-only effect; inactive means no such curve, though single readings can be large or run the other way.

Sequence of Rap guanine nucleotide exchange factor 4 (Homo sapiens) (Q8WZA2 whole entry, looked up): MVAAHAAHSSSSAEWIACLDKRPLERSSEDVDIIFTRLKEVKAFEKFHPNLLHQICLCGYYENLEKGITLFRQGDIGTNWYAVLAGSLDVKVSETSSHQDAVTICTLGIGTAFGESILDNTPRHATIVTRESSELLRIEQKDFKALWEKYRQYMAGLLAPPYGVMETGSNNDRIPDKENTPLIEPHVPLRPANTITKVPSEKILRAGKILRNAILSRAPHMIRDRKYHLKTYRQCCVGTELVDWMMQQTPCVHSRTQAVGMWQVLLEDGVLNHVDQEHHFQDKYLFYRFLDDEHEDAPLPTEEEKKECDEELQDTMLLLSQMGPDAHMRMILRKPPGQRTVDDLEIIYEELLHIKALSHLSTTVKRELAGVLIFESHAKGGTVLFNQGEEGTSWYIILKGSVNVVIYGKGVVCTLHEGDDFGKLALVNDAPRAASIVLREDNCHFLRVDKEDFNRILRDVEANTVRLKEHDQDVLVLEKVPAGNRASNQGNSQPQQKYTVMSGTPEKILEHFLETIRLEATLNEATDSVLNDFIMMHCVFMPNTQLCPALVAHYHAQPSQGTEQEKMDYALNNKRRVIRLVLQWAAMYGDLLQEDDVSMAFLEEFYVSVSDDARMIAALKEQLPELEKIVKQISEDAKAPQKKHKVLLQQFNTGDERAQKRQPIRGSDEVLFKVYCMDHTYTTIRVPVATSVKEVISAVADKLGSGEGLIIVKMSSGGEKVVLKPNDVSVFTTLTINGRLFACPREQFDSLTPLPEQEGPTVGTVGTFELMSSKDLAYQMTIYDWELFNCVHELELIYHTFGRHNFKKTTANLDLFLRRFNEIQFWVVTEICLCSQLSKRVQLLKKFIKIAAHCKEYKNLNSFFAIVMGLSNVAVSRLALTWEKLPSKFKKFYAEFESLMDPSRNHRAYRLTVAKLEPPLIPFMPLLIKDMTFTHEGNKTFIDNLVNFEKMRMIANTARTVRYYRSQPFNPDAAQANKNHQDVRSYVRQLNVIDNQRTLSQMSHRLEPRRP

This assay has as its target Rap guanine nucleotide exchange factor 4 (Homo sapiens) (UniProt Q8WZA2). Kind of assay: Confirmatory qHTS for agonist of cAMP-regulated guanine nucleotide exchange factor 4 (EPAC2) (AID 1645884). Further: nearly all actives have a fitted effect of over 65% in size. To be noted: EPAC2 GEF activity, Rap1B-BODIPY-GDP fluorescence; series mostly up to 154 µM. (In general: Quantitative high-throughput screening tests each substance at several concentrations.)
With `CC(c1nc2ccccc2n1Cc1ccccc1)n1c(-c2cnccn2)nc2ccccc21` (stereo not given), the Potency result is “inactive”.

With `Cc1ccc(NC(=O)CC2S/C(=N/N=C3\CCCc4ccccc43)NC2=O)cc1` (stereo not given), the activation was 0% [at 17.1 µM, percent relative to cAMP agonist control] (inactive).

For the compound `CCOC(=O)C1=CN(Cc2cccc(F)c2)S(=O)(=O)NC1c1ccc(Br)cc1F` (stereo not given), the Potency result is “inactive”.

Take `CCOC(=O)c1cc2c(ccn2C)n1CC(=O)N1CCN(c2cccc(C(F)(F)F)c2)CC1`: the activation is 0% [at 17.1 µM, percent relative to cAMP agonist control] (inactive).

For `CCOC(=O)c1ccc(NC(=O)c2c(NCc3cccs3)sc3c2CCCCC3)cc1`, the Potency result is “inactive”.

As for `S=c1[nH]nc(-c2cc(-c3ccccc3)n[nH]2)n1/N=C/c1cccc(Cl)c1`, the Potency result was “inactive”.

As to `CCc1ccc(/C=C2\SC(=S)N(CCCC(=O)Nc3ccccc3C(=O)O)C2=O)cc1`, the activation is 7.93% [at 17.1 µM, percent relative to cAMP agonist control] (inactive).

Consider `Cc1noc(NS(=O)(=O)c2ccc(N/C=C\C(=O)c3cccc4ccccc34)cc2)c1C`, for which the Potency entry is “inactive”.

`O=C(O)CC/C(=C/c1cccc(NC(=O)c2ccccc2Cl)c1)c1nc2ccccc2s1`: the Potency entry is “inactive”.

For the compound `CC(=O)c1ccc(OCc2nnn(CC(=O)NS(=O)(=O)c3ccc(C)cc3)c2-c2ccccc2)cc1`, the activation is 1.38% [at 17.1 µM, percent relative to cAMP agonist control] (inactive).

For the compound `O=S(=O)(c1ccc2c(c1)C(O)c1ccccc1CC2)C(F)(F)F` (stereo not given), the Potency result is “inactive”.

Regarding `CCc1nc(Oc2cccc(F)c2)c2oc3ccccc3c2n1`, the Potency result was “inactive”.

Turning to `O=C(Nc1cccc(Cl)c1)Nc1ccccc1NS(=O)(=O)c1cccs1`, the activation was 0% [at 17.1 µM, percent relative to cAMP agonist control] (inactive).

As for `COc1ccc(/C=C2\C(=O)NC(=S)N2C(=O)c2ccc(F)cc2)cc1`, the Potency result is “inactive”.

For `O=C(COc1ccc(Cl)cc1)NC1=NN(c2ccccc2)C(=O)C1`, the Potency result was “inactive”.

For the compound `Oc1ccc2ccccc2c1/C=N/c1nc2c(s1)CCCC2`, the Potency entry is “inactive”.

`CCOc1cc(CNc2ccc(O)cc2)cc(Cl)c1OCc1ccccc1`: the Potency entry was “inactive”.

Consider `COc1ccc(/C=N/NC(=O)c2[nH]c3ccc(Br)cc3c2-c2ccccc2)c(C(=O)O)c1OC`, for which the activation is 2.8% [at 17.1 µM, percent relative to cAMP agonist control] (inactive).

In the case of `Cc1cc(/C=C2\SC(=S)NC2=O)c(C)n1-c1cccc(O)c1`, the Potency result was “inactive”.

Consider `C#Cc1ccc([C@@H]2C=C(C(=O)OCC=C)O[C@H](OCc3ccc(CO)cc3)C2)cc1`, for which the activation was -0.524% [at 17.1 µM, percent relative to cAMP agonist control] (inactive).

Consider `Oc1ccc(NCc2cccc(OCc3ccccc3)c2)cc1`, for which the Potency result was “inactive”.

Regarding `Fc1ccc(/C=C2\CCCC3=C2Nc2ncnn2C3c2ccc(F)cc2)cc1` (stereo not given), the activation was 4.94% [at 17.1 µM, percent relative to cAMP agonist control] (inactive).

For `COc1cccc(/C=C2\SC(=S)NC2=O)c1OS(=O)(=O)c1ccc(NC(C)=O)cc1`, the activation is 5.66% [at 17.1 µM, percent relative to cAMP agonist control] (inactive).

Take `CN(C)S(=O)(=O)c1ccc(N2CCCC2)c(C(=O)NCC2COc3ccccc3O2)c1` (stereo not given): the Potency entry is “inactive”.

With `CC(CNC(=O)c1sc2ncccc2c1-n1cccc1)c1ccccc1` (stereo not given), the Potency entry is “inactive”.

Consider `Cc1cc(N2CCOCC2)ccc1/C=C1/SC(=O)NC1=O`, for which the Potency entry was “inactive”.

Take `CC1=NN(c2ccccc2)C(=O)C1C(=O)c1cc([N+](=O)[O-])cc([N+](=O)[O-])c1` (stereo not given): the Potency entry is “inactive”.

Consider `COc1ccc(NC(=O)Cn2ncc(Cl)c(Cl)c2=O)cc1S(=O)(=O)N1CCOCC1`, for which the activation was -6.12% [at 17.1 µM, percent relative to cAMP agonist control] (inactive).

As for `COc1ccccc1NC(=O)c1ccccc1NS(=O)(=O)c1cccs1`, the Potency result is “inactive”.

`O=C(Nc1ccccc1)C1=C(O)CC(c2ccc(Cl)cc2)N2CCN=C12` (stereo not given): the Potency entry is “inactive”.

In the case of `CCCCn1c(COc2cccc(OC)c2)nc2ccccc21`, the Potency entry is “inactive”.

For the compound `CCC(C)Cn1c(O)cc2nn(-c3nc4ccccc4s3)c(=O)c-2c1C` (stereo not given), the activation was -0.693% [at 17.1 µM, percent relative to cAMP agonist control] (inactive).

`Cc1ccc(-n2nc3ccc(NC(=O)/C=C/c4ccco4)cc3n2)cc1C`: the Potency entry is “inactive”.

For the compound `COCCN1C(=O)c2[nH]nc(-c3ccccc3O)c2C1c1ccc(Cl)c(Cl)c1` (stereo not given), the Potency result is “inactive”.

With `COc1ccc(OC)c(NC(=O)C(C)Oc2ccc(Br)cc2)c1` (stereo not given), the Potency result is “inactive”.

Turning to `CCc1nc2c(OCc3ccc(OC(F)F)cc3)cccn2c1N(C)C(=O)c1cccs1`, the Potency entry was “inactive”.

Take `Cc1cc(C)c(S(=O)(=O)c2ccccc2)c(OC(=O)c2c(F)cccc2F)n1`: the activation is -4.73% [at 17.1 µM, percent relative to cAMP agonist control] (inactive).

On to `COc1cc(OC)c(NC(=O)CN(C)S(=O)(=O)c2ccc(-c3ccc(=O)[nH]n3)s2)cc1Cl`, for which the Potency entry was “inactive”.

`O=C(O)c1ccc(N/N=C/c2ccc(-c3ccccc3Cl)o2)cc1`: the activation was 7.2% [at 17.1 µM, percent relative to cAMP agonist control] (inactive).

`COc1cn(-c2ccccc2)nc1C(=O)Nc1ccc(C)cc1Cl`: the Potency entry was “inactive”.
